# From PubChem BioAssay
# This is a sample that favours compounds with a hit; in the whole collection about 10% have one here.
# Six1-Eya2 inh: blocks human Six1 binding to Eya2 | Q15475+O00167 | AlphaScreen GST-Six1/His-Eya2 binding, biochemical; active compounds read low | activity change, % (test concentration not listed) | 0.56% of 360,000 active | AID 651725; in the data active = activity change below about -65%; inconclusive = mostly about -30% to -63%; note: % is set by controls: 0 for no effect and ±100 for the full control effect
#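 AlphaScreen luminescence read after one hour at 37 °C in darkness. Pin-transferred compounds met GST-Six1 and His-Eya2 protein (5X stock 250 nM/500 nM) plus glutathione donor and Ni-chelate acceptor beads (5X, 50 ug/mL).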
# BAZ2B inh: BAZ2B (human) inhibition | Q9UIF8 | AlphaScreen BAZ2B-H3K14Ac peptide displacement | Potency, µM (titrated, usually from 114 µM), for inactives: at the highest dose activity change, negative = inhibition, actives largely listed as inhibitors | 4.4% of 360,000 active; note: potency is the fitted concentration of half-maximal effect; % is set by controls: 0 for no effect and ±100 for the full control effect; nearly all actives have a fitted effect of over 60% in size
#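 Multi-concentration screen (max 110 uM) measuring displacement of acetylated histone H3 peptide from BAZ2B by AlphaScreen, using 50 nM protein, 50 nM peptide and 10 ug/mL streptavidin donor plus Ni-chelate acceptor beads.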
# HP1b binding inh: HP1-beta chromodomain-methylated histone interaction inhibition; AlphaScreen HP1-beta / biotin-H3K9me3 peptide binding; Potency, µM (titrated, usually from 114 µM), for the others: top-dose activity change, negative = inhibition, actives largely listed as inhibitors; P83916; AID 540317; 0.56% of 390,000 active; note: potency is the fitted concentration of half-maximal effect; nearly all actives have a fitted effect of over 70% in size
#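 HP1-beta protein (50 nM final) preincubated 30 min at room temperature with biotinylated H3(1-18)K9me3 peptide (50 nM) in PBS pH 7.4, 0.01% Tween-20, then compound added for 30 min. AlphaScreen streptavidin donor/nickel chelate acceptor beads (10 ug/mL final), 30 min dark, luminescence read.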
# JMJD2A Tudor: inhibitors of human JMJD2A Tudor domain | AlphaScreen JMJD2A-Tudor / H3K4me3 peptide binding | Potency, µM (top dose mostly 114 µM), without a hit: at the highest dose activity change, negative = inhibition, hits mostly inhibitors | 4.4% of 390,000 active | O75164; note: potency is the fitted concentration of half-maximal effect; % is set by controls: 0 for no effect and ±100 for the full control effect; nearly all actives have a fitted effect of over 50% in size
# Target sequence (O75164 whole entry, looked up, the tested form may be a part): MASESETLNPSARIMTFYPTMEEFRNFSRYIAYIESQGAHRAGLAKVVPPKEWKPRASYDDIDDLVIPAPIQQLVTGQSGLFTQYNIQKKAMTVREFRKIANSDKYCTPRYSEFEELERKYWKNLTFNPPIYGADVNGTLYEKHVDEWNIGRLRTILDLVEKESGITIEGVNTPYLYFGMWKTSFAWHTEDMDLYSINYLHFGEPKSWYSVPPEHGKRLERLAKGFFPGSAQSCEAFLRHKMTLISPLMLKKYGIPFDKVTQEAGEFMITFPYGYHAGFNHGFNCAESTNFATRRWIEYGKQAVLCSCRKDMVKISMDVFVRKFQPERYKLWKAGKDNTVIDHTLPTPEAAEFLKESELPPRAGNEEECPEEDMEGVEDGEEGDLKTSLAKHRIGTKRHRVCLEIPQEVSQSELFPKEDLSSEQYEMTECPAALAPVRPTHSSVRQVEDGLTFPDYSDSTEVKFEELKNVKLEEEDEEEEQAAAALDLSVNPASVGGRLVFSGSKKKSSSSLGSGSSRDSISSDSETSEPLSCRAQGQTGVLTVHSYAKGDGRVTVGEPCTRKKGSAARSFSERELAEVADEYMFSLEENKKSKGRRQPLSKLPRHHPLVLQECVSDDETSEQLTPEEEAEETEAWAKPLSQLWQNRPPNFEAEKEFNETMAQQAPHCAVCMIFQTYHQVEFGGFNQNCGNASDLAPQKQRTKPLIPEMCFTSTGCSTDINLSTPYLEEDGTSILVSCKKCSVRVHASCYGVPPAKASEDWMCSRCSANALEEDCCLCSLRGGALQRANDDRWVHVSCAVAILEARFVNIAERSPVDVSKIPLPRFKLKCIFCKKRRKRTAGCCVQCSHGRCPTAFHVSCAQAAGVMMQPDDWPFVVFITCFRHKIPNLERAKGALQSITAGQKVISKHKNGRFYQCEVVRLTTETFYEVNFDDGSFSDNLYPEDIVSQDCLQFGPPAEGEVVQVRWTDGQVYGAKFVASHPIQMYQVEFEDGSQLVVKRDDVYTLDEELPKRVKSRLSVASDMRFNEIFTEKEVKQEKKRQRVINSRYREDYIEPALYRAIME
# G9a inh: blocks human histone lysine methyltransferase G9a; Q96KQ7; Potency, µM (doses to about 102 µM), for inactives: at the top dose activity, negative = inhibition, most hits filed as inhibitors; G9a H3K9 monomethylation, AlphaScreen, 2 h; 8.8% of 350,000 active; note: potency is the fitted concentration of half-maximal effect; % is set by controls: 0 for no effect and ±100 for the full control effect; nearly all actives have a fitted effect of over 75% in size
#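 G9a (20 nM) was preincubated 15 min with compound, then reacted 2 h at room temperature with 500 nM biotin-H3K9 peptide and 20 µM SAM. Monomethyl-H3K9 detected by AlphaScreen using anti-H3K9me1 antibody.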
# CtBP-E1A inh: blocks the CtBP interaction with E1A | AlphaScreen GST-E1A/His-CtBP binding, 1536-well; active compounds read low | activity change, % (no concentration beside the values) | 0.49% of 340,000 active; in the data active = activity change below about -65%; inconclusive = mostly about -30% to -63%; note: % is set by controls: 0 for no effect and ±100 for the full control effect
#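 In 5 uL wells, 23 nL compound meets equimolar GST-E1A and His-CtBP (5X stock 125 nM each) for 2 h, 37 °C. Beads (5X, 50 ug/mL) then 1 h, 37 °C, dark.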
# The depositor's hits bear a star; ? = inconclusive; / = no result shown; [ ] = dose if it differs, or a comment. Unless noted, calls come from the whole dose curve; as a rule, active = well fitted inhibition curve with a large enough effect; inconclusive = small, poorly fitted or top-dose-only effect; inactive = no such curve, though single readings can be large or run the other way.
SMILES,Six1-Eya2 inh,BAZ2B inh,HP1b binding inh,JMJD2A Tudor,G9a inh,CtBP-E1A inh
COC(=O)C1=C(C)OC(N)=C(C#N)C1c1ccccc1F (stereo unspecified),3,-2%,14%,-10%,-2%[59 µM],3
COC(=O)[C@H](C)NC(=O)c1cc2c(cn1)[nH]c1ccccc12,1,?,?,40µM*,1.4µM*,-2
COc1ccc(Nc2nc(-c3cccc(OC)c3O)nc3ccccc23)cc1,?,40µM*,-16%,?,50µM*,?
COc1ccc2[nH]c(C(=O)O)c(NS(=O)(=O)c3ccc(F)cc3)c2c1,-1,-19%,45%,-16%,?,-4
O=C(NC1CCCC1)C(C1CC1)n1c(-c2ccnc3ccccc23)nc2ccccc21 (stereo unspecified),-6,/,/,/,/,0
CCN1CCN(S(=O)(=O)c2ccc(Cl)c(C(=O)NCc3nc4ccccc4[nH]3)c2)CC1,4,/,22%,-23%,/,4
Cc1ccn2c(-c3n[nH]c(=S)n3Cc3ccccc3)c(C)nc2c1,6,-7%,?,3.5µM*,7.1µM*,-3
Cc1ccc(C(C)C)cc1OCCn1cncn1,-14,79µM*,50µM*,2.2µM*,11µM*,-2
Cc1sc2ncnc(SCc3ccc(C(=O)O)cc3)c2c1C,-7,-15%,49%,-7%,45µM*,/
CC1CCCN(C(=O)CCCn2c(=S)[nH]c3ccccc3c2=O)C1 (stereo unspecified),0,3%,30%,-15%,45µM*,-3
NS(=O)(=O)c1ccc(NC(=O)CN2C(=O)C3C4C=CC(C4)C3C2=O)cc1 (stereo unspecified),0,-21%,20%,-5%,6%,0
CCOc1ccc(-c2c(C)nn3c(C)c(C(=O)NCCc4ccc(C)cc4)cnc23)cc1OCC,/,-14%,54%,-32%,7%[59 µM],/
COc1cccc(NC(=O)CSc2nc(C)cs2)c1,0,9%,24%,9%,4%[12.7 µM],1
COc1ccc(NC(=O)CN2CCN(CC(=O)Nc3ccccc3Cl)CC2)cc1,5,-7%,40%,-14%,/,-17
COc1ccc(NC(=O)c2ccc3c(SCC(=O)O)c4c(nc3c2)CCCC4)c(OC)c1,-14,?,9%,?,50µM*,-20
Cc1ccc(Cn2c(C(=O)O)c(CNCc3ccccc3Cl)c3ccc(C)cc32)cc1,/,?,20%,-23%,-32%[59 µM],/
O=C1c2cccnc2C(=O)N1CNc1ccc(Cl)cc1,-1,56µM*,26%,-1%,?,/
O=C(Nc1cc(Cl)cc2c1-c1ccc(Cl)cc1C2O)C(Cl)Cl (stereo unspecified),1,/,18%,-15%,/,-27
O=C(Nc1ccccc1Cl)c1cc(C2CCCN(S(=O)(=O)c3cccs3)C2)on1 (stereo unspecified),0,/,/,/,/,5
Cc1c(C(=O)Nc2cccc(C#N)c2)sc2nc3n(c(=O)c12)CCCCC3,/,50µM*,36%,-12%,?,/
COC(=O)c1cc2sc(C)cc2n1Cc1ccccc1,/,94%,113%,63%,52%[59 µM],/
COc1ccc(-c2cc3nc(C4CCN(C(=O)OC(C)(C)C)CC4)c(C(=O)O)cn3n2)cc1,0,-32%,20%,-11%,79µM*,-1
COc1ccccc1NC(=S)NN=C(C)c1ccccn1,-72*,/,?,?,/,-81*
O=C(c1ccc(OC2CCN(CCCc3ccccc3)CC2)cc1)N1CCCC1,-5,/,21%,-14%,/,-8
COCCn1c(C)cc(O)c(C(c2ccc(Cl)cc2)N2CCCCC2)c1=O (stereo unspecified),/,5%,25%[57 µM],-20%,?,/
Cn1cc(Br)c(NC(=O)/C=C/C(=O)O)n1,3,-12%,49%,-17%,0.71µM*,/
CCC(=O)NC(=S)Nc1ccc(NC(=O)c2ccc([N+](=O)[O-])cc2Cl)cc1,-1,6%,33%,-10%,-13%[59 µM],6
